Results as given in PubChem BioAssay (NCI).
This is part of a sample that, as a whole, favours compounds with a hit. Of some 83,000 tested, about 20% had one in any assay.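 Values shown are percent growth following 48 h exposure of cells in 96-well plates to a single concentration of compound; below 10 was considered active.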 A number with no mark means an inactive call. Activity calls are given as the source filed them.

Legend:
Experiment in all cases: NCI-60 one-dose screen, 48 h (100 = growth as untreated, 0 = no growth, -100 = all killed)
Details in all cases: 10 µM unless noted
NCI-H23 lung = system: NCI-H23 lung
NCI-H226 lung = system: NCI-H226 lung
NCI-H322M lung = system: NCI-H322M lung
HOP-62 NSCLC = system: HOP-62 NSCLC
NCI-H460 lung = system: NCI-H460 lung
HOP-92 NSCLC = system: HOP-92 NSCLC
NCI-H522 lung = system: NCI-H522 lung
A549/ATCC NSCLC = system: A549/ATCC NSCLC
786-0 renal = system: 786-0 renal
COLO 205 colon = system: COLO 205 colon

Row | Compound | growth (NCI-H23 lung) | growth (NCI-H226 lung) | growth (NCI-H322M lung) | growth (HOP-62 NSCLC) | growth (NCI-H460 lung) | growth (HOP-92 NSCLC) | growth (NCI-H522 lung) | growth (A549/ATCC NSCLC) | growth (786-0 renal) | growth (COLO 205 colon)
1 | COc1ccc(NC(=O)c2cccc(C3CCc4c(cc(OC)c(OC)c4OC)O3)c2)cc1 (stereo not given) | 52.1% | 47.5% | 53.9% | 30.7% | 18.2% | -2.49% (active) | 21.8% | 32.1% | 26.1% | 41.3%
2 | O=C1CCC(C(=O)NN(c2ccccc2)c2ccccc2)N1 (stereo not given) | 108% | 96.3% | 107% | 101% | 101% | 69.6% | 96.5% | 103% | 48.9% | 111%
3 | CCN(CC)c1ccc(/C=N\NC(=O)c2cccc(Nc3ccnc(C(F)(F)F)c3)c2)c(O)c1 | 39.5% | -3.12% (active) | 33% | 29.5% | 1.17% (active) | 20.6% | 41.5% | 31.3% | 5.84% (active) | -0.627% (active)
4 | CCCn1c(=S)sc2c1nc(C)n1c(Nc3ccccc3)nnc21 | 26.6% | 66.9% | 83.9% | 75.5% | 45.3% | 48.9% | 12.4% | 66.1% | 54.8% | 128%
5 | COc1ccc(C/C(C)=C(\c2ccc(O)cc2)c2ccc(OCCN3CCCC3)cc2)cc1 | 105% | 113% | 99.2% | 102% | 113% | 104% | 97.5% | 98% | 100% | 111%
6 | CN(C)c1ccc(/C=C/C(=O)c2ccc(Nc3nc(Nc4ccc(F)cc4)nc(Nc4ccc(Cl)cc4)n3)cc2)cc1 | 73.3% | 89.3% | 95.7% | 78.3% | 62.7% | 51.3% | 56.4% | 53% | 71.2% | 64.2%
7 | C=C1C(=O)O[C@H]2[C@H]1CC/C(CNC(=O)c1cc3ccccc3[nH]1)=C\CC[C@@]1(C)O[C@@H]21 | -42.3% (active) | -42.9% (active) | 63.8% | 9.39% (active) | -19.7% (active) | -51.1% (active) | -75.4% (active) | 9.2% (active) | -67.3% (active) | -83.3% (active)
8 | Cn1cc(-c2csc(-c3cn(C(=O)OC(C)(C)C)c4ccccc34)n2)c2ccnc(Cl)c21 | 57.1% | 46.4% | 85.3% | 72.4% | 22.4% | 58.5% | 50% | 26.8% | 67.2% | 39.8%
9 | COc1ccc(-c2cn(-c3ccc(Cl)cc3)c(SCC(=O)c3ccc([N+](=O)[O-])cc3)n2)cc1 | 86.9% | 91.3% | 81.1% | 50.4% | 91.5% | 28% | 70.7% | 101% | 52.9% | 110%
10 | S=c1ssnc1-c1cccs1 | 85% | 96.1% | 94.5% | 103% | 107% | 80.5% | 96.3% | 117% | 65.1% | 115%
11 | C/C(=C(\c1ccc(OCCN2CCCCCC2)cc1)c1ccc(OC(=O)Cc2ccccc2)cc1)c1ccc(Cl)cc1 | 48.5% | 91.2% | 73.5% | 7.91% (active) | -60.1% (active) | 49.5% | 38.8% | 31.7% | -42% (active) | -79.7% (active)
12 | COc1cc(/C=C2\CN(S(=O)(=O)c3ccc(C)cc3)C/C(=C\c3cc(CN4CCCCC4)c(O)c(OC)c3)C2=O)cc(CN2CCCCC2)c1O | -64% (active) | -52.5% (active) | -74.4% (active) | -81.7% (active) | -72.5% (active) | -75.3% (active) | -58% (active) | -84.9% (active) | -65.4% (active) | -90.2% (active)
13 | CCOC(=O)Nc1nc2ccc(SCC(C)C)cc2s1 | 40.9% | 46.6% | 36.7% | 22.6% | 19.3% | 33.6% | 4.9% (active) | 28.5% | 27.8% | -14.9% (active)
14 | CN(C)c1ccc(/C=C2/C=C(c3ccccc3)OC2=O)cc1 | 95.4% | 105% | 96.9% | 96.3% | 103% | 98.2% | 55.7% | 96.4% | 100% | 99.3%
15 | Cc1c(N2CN3C[C@H](C)N4CN(c5c(C)n(C)n(-c6ccccc6)c5=O)CN5C[C@@H](C)N(C2)C3C54)c(=O)n(-c2ccccc2)n1C (stereo not given in full) | 95.1% | 101% | 103% | 103% | 101% | 90.8% | 98.9% | 106% | 102% | 109%
16 | O=C1/C(=C/c2cccc([N+](=O)[O-])c2)COc2ccc(O)cc21 | 89.3% | 111% | 89.8% | 88.2% | 92.4% | 110% | 8.12% (active) | 89.2% | 14.7% | 64.6%
17 | c1ccc(CNc2ccc3nc(CCC4CCCCC4)[nH]c3c2)cc1 | 68.2% | 71.4% | 86.7% | 80.1% | 78.1% | 44.7% | 58.3% | 72.5% | 62.2% | 1.16% (active)
18 | CC(C)[C@@]12C[C@@H](OC(=O)COC(=O)c3ccccc3)[C@@](C)(O1)[C@@H]1CC[C@@H](C)[C@H]1[C@@H]2OC(=O)/C=C/c1ccccc1 | 90.1% | 64.4% | 87% | 89.5% | 95.3% | 76.9% | 80.9% | 80.9% | 68.7% | 108%
19 | CCCCC(=O)Nc1ncc(Cc2ccccc2Cl)s1 | 69.4% | 63.4% | 86.8% | 42.7% | 51% | 51.3% | 19.9% | 40.9% | 50% | 37%
20 | COc1ccc(C(C)=O)cc1S(N)(=O)=O | 98.2% | 101% | 97.1% | 112% | 104% | 92% | 75.6% | 88% | 89.4% | 115%
21 | O=C(NCc1ccccc1O)c1cccc2ccccc12 | 47.8% | 76.7% | 95.9% | 86.5% | 70.3% | -8.54% (active) | 65.8% | 87.4% | 72.7% | 106%
22 | C=CCOC(=O)C1=C(C)NC(=O)NC1c1c(Cl)n(C)c2ccccc12 (stereo not given) | 88.3% | 97.8% | 96.9% | 92.9% | 106% | 55.3% | 93.3% | 103% | 91.3% | 111%
23 | CCn1cc(C2=C(c3cn(C)c4ncccc34)C(=O)NC2=O)c2cccnc21 | 66.3% | 57.5% | 79.6% | 73.1% | 44.5% | 81.4% | 83.9% | 65% | 50.5% | 49%
24 | O=C1Nc2ccccc2C2c3cccn3-c3ccccc3N12 (stereo not given) | 81% | 89.5% | 83% | 58.2% | 88.9% | 57.8% | 8.49% (active) | 61.7% | 87.8% | 60.5%
25 | C#Cc1cccc(Oc2ccc(NC(=O)CCl)cc2)c1 | 20.7% [8.25 µM] | 55.9% [8.25 µM] | 100% [8.25 µM] | 83.5% [8.25 µM] | 19% [8.25 µM] | 81.2% [8.25 µM] | -32.6% [8.25 µM] (active) | 68.3% [8.25 µM] | 74.8% [8.25 µM] | 61.6% [8.25 µM]
26 | COc1ccc(-c2cc(-c3cc(OC)c(OC)c(OC)c3)c(C#N)c(=O)n2CCCCCC(=O)NO)cc1 | 97.3% | 92.2% | 95.7% | 102% | 96.6% | 88.5% | 89.5% | 87.2% | 101% | 120%
27 | N#Cc1c(-c2ccccc2)cc(-c2ccccc2)n(CCCC(=O)NO)c1=O | 31.2% | 13% | 35.3% | 22.2% | 8.19% (active) | 30.4% | 21.8% | 22.8% | 17.7% | 18.3%
